# Reference: PubChem BioAssay (NCI)
# About 83,000 compounds went through this panel and 20% of them were active in at least one assay; those are over-represented in the sample as a whole.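 Activity criterion: percent growth below 10, measured after cells in 96-well plates were exposed to a single compound concentration for 48 hours.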 Unmarked numbers belong to inactive results. The source made the active and inactive calls.
# Key:
# Assay in all cases: NCI-60 one-dose screen, 48 h (100 = growth as untreated, 0 = no growth, -100 = all killed)
# Conditions in all cases: 10 µM unless noted
# HCT-15 colon = system: HCT-15 colon
# HT29 colon = system: HT29 colon
# SNB-75 CNS = system: SNB-75 CNS
# SNB-19 CNS = system: SNB-19 CNS
# PC-3 prostate = system: PC-3 prostate
# SK-MEL-5 melanoma = system: SK-MEL-5 melanoma
# UACC-62 melanoma = system: UACC-62 melanoma
# LOX IMVI melanoma = system: LOX IMVI melanoma
# SK-MEL-28 melanoma = system: SK-MEL-28 melanoma
Structure (SMILES),growth (HCT-15 colon),growth (HT29 colon),growth (SNB-75 CNS),growth (SNB-19 CNS),growth (PC-3 prostate),growth (SK-MEL-5 melanoma),growth (UACC-62 melanoma),growth (LOX IMVI melanoma),growth (SK-MEL-28 melanoma)
COc1cc(/C=C2\C(=O)Nc3ccccc32)cc(OC)c1O,61.6%,75.7%,23.1%,83.7%,51.2%,45.7%,72.1%,36.5%,90.3%
CCN(C(=O)c1ccc2c3c(cccc13)C=C2)c1ccccc1,88.7%,88.8%,88.9%,93.7%,83.7%,93.9%,80.3%,108%,108%
CC(C)OC1=C(Cl)C(=O)c2ccccc2C1=O,51.4%,113%,75.8%,90.1%,69.1%,96.8%,–,86.5%,101%
CCCC1=NNC(=O)C1,103%,103%,93.8%,103%,91.1%,104%,114%,108%,104%
CN1CCc2c(Sc3ccc(C(=O)NO)cc3)c3ccccc3n2C1,75.6%,48.9%,25.8%,53.4%,20.8%,–,38.9%,11.6%,14.7%
NS(=O)(=O)c1ccc(C(=O)N/N=C(\CS(=O)(=O)c2ccccc2)c2cc3cc(Br)ccc3o2)cc1,99.5%,97.4%,56.1%,69.9%,94.4%,85.6%,82%,94.7%,98.4%
C(=C\c1ccccc1)/CN1CCN(C(c2ccccc2)c2ccccc2)CC1,80.9%,83.1%,85.4%,96.3%,77.5%,95.5%,96.9%,99.7%,91.9%
O=C1CC2c3cc(-c4cc5ccccc5o4)ccc3CCN2C(=O)N1c1ccccc1 (configuration not stated),54.6%,85.7%,73.8%,89.6%,51.9%,82.7%,81.1%,94.4%,99.8%
CC1(C)N=C(N)N=C(N)N1c1cccc(/C=C/C=C/c2cccc([N+](=O)[O-])c2)c1,88.7%,11.5%,58.3%,51.6%,2.12% (active),68.3%,47.3%,33.7%,65.6%
CCCCCCCCCCCC(=O)[O][Sn]([CH2]CCC)([CH2]CCC)[CH2]CCC,-87.2% (active),-90.3% (active),-100% (active),-95.5% (active),-92.6% (active),-97.8% (active),–,-90.1% (active),-99.1% (active)
FC(F)(F)c1cc(CNc2nc(Cl)ncc2Br)cc(C(F)(F)F)c1,79.7%,98.4%,66.6%,107%,80.2%,95.4%,77.2%,98.4%,94%
Brc1ccc(SCN(CSc2ccc(Br)cc2)Cc2ccccc2)cc1,78.8%,78.9%,66.4%,84.2%,26.4%,91.2%,92%,-15.5% (active),101%
O/N=C/c1cccs1,98.4%,107%,94.3%,107%,101%,103%,119%,107%,112%
CCCCC(=O)N/N=C/c1cc(I)cc(I)c1O,15.6%,56.2%,62.8%,62.9%,47%,78.9%,38.8%,38.9%,58.8%
CCCCCCCCCCCCCCNc1nc(CO)ncc1-c1ccc(C(F)(F)F)cc1,103%,104%,74.2%,118%,94.6%,98.5%,95.5%,91.6%,108%
Cc1nc2cc(Nc3nc(Nc4ccc(F)cc4)nc(-c4cccs4)n3)ccc2n1Cc1ccccc1,30.3%,20.5%,52.2%,66.7%,29.4%,76.5%,61.5%,64.8%,74.3%
C=CC[P+](c1ccccc1)(c1ccccc1)c1ccccc1,98.1%,40%,63.3%,61.6%,34.7%,33.4%,42%,66.4%,71.8%
COc1ccc(OC)c2ncccc12,96.3%,97.4%,88.6%,110%,92%,102%,114%,95.6%,117%
CCCOC(=O)c1ccc2c(c1)[N+](=O)C(C(=O)c1ccccc1)=C(C(F)(F)F)[N+]2=O,-65.7% (active),-92.1% (active),-98.5% (active),-88.9% (active),-91.5% (active),–,-92.4% (active),-74.7% (active),-96.8% (active)
Cc1nn(-c2ccccc2)c2nc3nc4c(c(N)c3c(-c3ccc(Cl)cc3)c12)CCC4,76.5%,55.2%,86.2%,111%,88.2%,99.4%,102%,62.5%,96.9%
COc1nc2c(cc1S(=O)(=O)c1ccccc1)CCc1c-2cnn1-c1ccccc1Cl,51.5%,36.9%,50.9%,64.5%,35.9%,68%,60%,78%,85.2%
O=C(Nc1ccc(Cl)c(Cl)c1)OCn1ncc2ccc([N+](=O)[O-])cc21,84.9%,103%,67.8%,92.9%,70.9%,95.7%,73.6%,78.8%,108%
O=[N+]([O-])c1ccc(C=C2C(Cl)=C(Cl)C(Cl)=C2Cl)cc1,31.4%,30.9%,81.5%,80.6%,58.5%,121%,71.7%,–,107%
COc1ccc(-c2c3c(N)c4c(nc3nc3c2c(C)nn3-c2ccccc2)CCCC4)cc1,68.2%,21.1%,78.6%,103%,64.9%,90.9%,92.9%,92.6%,96.9%
Cc1nn(-c2ccccc2)c2nc3nc4c(c(N)c3c(-c3ccc(Cl)cc3)c12)CCCC4,93.3%,91.5%,101%,108%,94.7%,101%,108%,94.4%,97.2%
COC(=O)[C@H]1CCCN1C(=O)[C@H]1CCCN1C(=O)[C@@H](Cc1c[nH]c2ccccc12)NC(=S)Nc1cc(C(F)(F)F)cc(C(F)(F)F)c1,55.5%,39%,40.3%,36.8%,34%,–,58.7%,44.2%,53%
COc1ccc(-n2ncc3c4nc(OC)c(S(=O)(=O)c5ccccc5)cc4ccc32)cc1,77.6%,70.3%,6.98% (active),64.9%,79.4%,90.4%,59.9%,86.1%,71.6%
O=C1OCC2=C1C(c1ccc3c(c1)OCO3)CC(=O)N2c1cccc(Cl)c1 (configuration not stated),101%,97.5%,80.7%,93%,102%,–,102%,98%,101%
Oc1cccc(Nc2nc(-c3ccccn3)cs2)c1,78.3%,112%,94.3%,98.8%,94.5%,91.1%,–,93.9%,111%
CCCCCCCCCCCCSC1=CC(=O)C=CC1=O,74.6%,94.7%,44.9%,40.4%,16.8%,97.5%,96.4%,28.1%,110%
